# Measurements taken from the supplement of paper PMC8728848.
# The full list was thinned out, with the strongest signals kept by preference.
# Tests used:
# Experiment in all cases: glycan array binding signal (z-score within array); higher = stronger binding
# Details in all cases: glycan notation: IUPAC condensed, linker removed
# Fuc(a1-2)Gal = molecular target: Fuc(a1-2)Gal
# Method in brief: (§1)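 Arrays were curated from the Consortium for Functional Glycomics database, 3228 in total, and kept only where the protein sequence was available. Binding is expressed as a within-array Z-score. This score was averaged across arrays of the same protein sequence at different concentrations or buffers and across linkers, and negative values can be read as non-binding.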
# [1] = molecular target: Fuc(a1-2)Gal(b1-4)Fuc(a1-3)]GlcNAc(b1-2)Man(a1-3)[Fuc(a1-2)Gal(b1-4)[Fuc(a1-3)]GlcNAc(b1-2)Man(a1-6)]Man(b1-4)GlcNAc(b1-4)GlcNAc
# Method in brief: as §1
# [2] = molecular target: Fuc(a1-2)Gal(b1-4)[Fuc(a1-3)]GlcNAc
# Method in brief: as §1
# [3] = molecular target: Fuc(a1-2)[Gal(a1-3)]Gal(b1-3)GalNAc
# Method in brief: as §1
# [4] = molecular target: Fuc(a1-2)[Gal(a1-3)]Gal(b1-3)GlcNAc(b1-2)Man(a1-3)[Fuc(a1-2)[Gal(a1-3)]Gal(b1-3)GlcNAc(b1-2)Man(a1-6)]Man(b1-4)GlcNAc(b1-4)GlcNAc
# Method in brief: as §1
# [5] = molecular target: Fuc(a1-2)[Gal(a1-3)]Gal(b1-4)[Fuc(a1-3)]Glc
# Method in brief: as §1
# [6] = molecular target: Fuc(a1-2)[GalNAc(a1-3)]Gal(b1-3)GalNAc(b1-3)Gal(a1-4)Gal(b1-4)Glc
# Method in brief: as §1
# [7] = molecular target: Fuc(a1-2)[GalNAc(a1-3)]Gal(b1-4)Glc
# Method in brief: as §1
# [8] = molecular target: Fuc(a1-2)[GalNAc(b1-3)]Gal
# Method in brief: as §1
# [9] = molecular target: Fuc(a1-3)[Gal(b1-4)]GlcNAc(b1-2)Man(a1-3)[Fuc(a1-3)[Gal(b1-4)]GlcNAc(b1-2)Man(a1-6)]Man(b1-4)GlcNAc(b1-4)[Fuc(a1-6)]GlcNAc
# Method in brief: as §1
# [10] = molecular target: Fuc(a1-3)[GalNAc(b1-4)]GlcNAc
# Method in brief: as §1
# [11] = molecular target: Gal(a1-3)Gal(b1-3)GlcNAc(b1-6)GalNAc
# Method in brief: as §1
# [12] = molecular target: Gal(a1-3)Gal(b1-4)GlcNAc(b1-2)Man(a1-3)[Gal(a1-3)Gal(b1-4)GlcNAc(b1-2)Man(a1-6)]Man(b1-4)GlcNAc(b1-4)GlcNAc
# Method in brief: as §1
# [13] = molecular target: Gal(b1-4)GlcNAc(a1-6)Gal(b1-4)GlcNAc
# Method in brief: as §1
# [14] = molecular target: Gal(b1-4)GlcNAc(b1-2)Man(a1-3)[Gal(b1-4)GlcNAc(b1-2)Man(a1-6)]Man(b1-4)GlcNAc(b1-4)GlcNAc
# Method in brief: as §1
# [15] = molecular target: Gal(b1-4)GlcNAc(b1-2)[Gal(b1-4)GlcNAc(b1-4)]Man(a1-3)[GlcNAc(b1-4)][Gal(b1-4)GlcNAc(b1-2)[Gal(b1-4)GlcNAc(b1-6)]Man(a1-6)]Man(b1-4)GlcNAc(b1-4)GlcNAc
# Method in brief: as §1
# [16] = molecular target: Gal(b1-4)GlcNAc(b1-2)[Gal(b1-4)GlcNAc(b1-6)]Man(a1-6)[Gal(b1-4)GlcNAc(b1-2)Man(a1-3)]Man(b1-4)GlcNAc(b1-4)GlcNAc
# Method in brief: as §1
# [17] = molecular target: Gal(b1-4)GlcNAc(b1-3)Gal(b1-4)GlcNAc(b1-2)Man(a1-3)[Gal(b1-4)GlcNAc(b1-3)Gal(b1-4)GlcNAc(b1-2)Man(a1-6)]Man(b1-4)GlcNAc(b1-4)[Fuc(a1-6)]GlcNAc
# Method in brief: as §1
# [18] = molecular target: Gal(b1-4)GlcNAc(b1-3)Gal(b1-4)GlcNAc(b1-2)[Gal(b1-4)GlcNAc(b1-3)Gal(b1-4)GlcNAc(b1-6)]Man(a1-6)[Gal(b1-4)GlcNAc(b1-3)Gal(b1-4)GlcNAc(b1-2)Man(a1-3)]Man(b1-4)GlcNAc(b1-4)GlcNAc
# Method in brief: as §1
# [19] = molecular target: Gal(b1-4)GlcNAc(b1-3)Gal(b1-4)GlcNAc(b1-3)Gal(b1-4)GlcNAc(b1-3)Gal(b1-4)GlcNAc(b1-2)Man(a1-3)[Gal(b1-4)GlcNAc(b1-3)Gal(b1-4)GlcNAc(b1-3)Gal(b1-4)GlcNAc(b1-3)Gal(b1-4)GlcNAc(b1-2)Man(a1-6)]Man(b1-4)GlcNAc(b1-4)[Fuc(a1-6)]GlcNAc
# Method in brief: as §1
# [20] = molecular target: Gal(b1-4)GlcNAc(b1-3)Gal(b1-4)GlcNAc(b1-3)Gal(b1-4)GlcNAc(b1-3)Gal(b1-4)GlcNAc(b1-2)[Gal(b1-4)GlcNAc(b1-3)Gal(b1-4)GlcNAc(b1-3)Gal(b1-4)GlcNAc(b1-3)Gal(b1-4)GlcNAc(b1-6)]Man(a1-6)[Gal(b1-4)GlcNAc(b1-3)Gal(b1-4)GlcNAc(b1-3)Gal(b1-4)GlcNAc(b1-3)Gal(b1-4)GlcNAc(b1-2)Man(a1-3)]Man(b1-4)GlcNAc(b1-4)[Fuc(a1-6)]GlcNAc
# Method in brief: as §1
# [21] = molecular target: Gal(b1-4)GlcNAc(b1-3)Gal(b1-4)GlcNAc(b1-3)Gal(b1-4)GlcNAc(b1-3)Gal(b1-4)GlcNAc(b1-3)Gal(b1-4)GlcNAc(b1-3)Gal(b1-4)GlcNAc(b1-2)Man(a1-3)[Gal(b1-4)GlcNAc(b1-3)Gal(b1-4)GlcNAc(b1-3)Gal(b1-4)GlcNAc(b1-3)Gal(b1-4)GlcNAc(b1-3)Gal(b1-4)GlcNAc(b1-3)Gal(b1-4)GlcNAc(b1-2)Man(a1-6)]Man(b1-4)GlcNAc(b1-4)GlcNAc
# Method in brief: as §1
# [22] = molecular target: Gal3S(b1-4)[Fuc(a1-3)]GlcNAc6S
# Method in brief: as §1
# [23] = molecular target: GalNAc(b1-4)GlcNAc(b1-3)GalNAc(b1-4)GlcNAc
# Method in brief: as §1
# GalNAc4S6S(b1-4)GlcNAc = molecular target: GalNAc4S6S(b1-4)GlcNAc
# Method in brief: as §1
# GlcA(b1-3)Gal = molecular target: GlcA(b1-3)Gal
# Method in brief: as §1
# [24] = molecular target: GlcNAc(b1-2)[GlcNAc(b1-4)]Man(a1-3)[GlcNAc(b1-2)Man(a1-6)]Man(b1-4)GlcNAc(b1-4)GlcNAc
# Method in brief: as §1
# GlcNAc(b1-3)Gal(b1-4)Glc = molecular target: GlcNAc(b1-3)Gal(b1-4)Glc
# Method in brief: as §1
# [25] = molecular target: GlcNAc(b1-3)Gal(b1-4)GlcNAc(b1-3)Gal(b1-4)GlcNAc(b1-2)Man(a1-3)[GlcNAc(b1-3)Gal(b1-4)GlcNAc(b1-3)Gal(b1-4)GlcNAc(b1-2)Man(a1-6)]Man(b1-4)GlcNAc(b1-4)GlcNAc
# Method in brief: as §1
# MurNAc(b1-4)GlcNAc = molecular target: MurNAc(b1-4)GlcNAc
# Method in brief: as §1
binder,measurement,setting,value
"HA-11100 (Pseudomonas aeruginosa), Q02G51_PSEAB (protein) QFNPNEIKISQQGKTTLIDQSTQRAIINWKGFDVSADEAVRFNQPGVTSSTLNRVTAGQESVIAGRISAPGQVIIYNSNGVVFSGSAKVDVGSLITTTANISDEHFRQGKLIFDQPGNPDARIVNDGSISVAEKGLAAFVAPSVANNGVINARLGTVAMAAGNAATIDLYG",glycan array binding signal (z-score),Fuc(a1-2)Gal,-0.09
same,glycan array binding signal (z-score),[1],3.58
same,glycan array binding signal (z-score),[2],-0.134
same,glycan array binding signal (z-score),[3],-0.312
same,glycan array binding signal (z-score),[4],7.81
same,glycan array binding signal (z-score),[5],0.052
same,glycan array binding signal (z-score),[6],0.044
same,glycan array binding signal (z-score),[7],-0.174
same,glycan array binding signal (z-score),[8],-0.384
same,glycan array binding signal (z-score),[9],3.33
same,glycan array binding signal (z-score),[10],-0.403
same,glycan array binding signal (z-score),[11],-0.463
same,glycan array binding signal (z-score),[12],3.53
same,glycan array binding signal (z-score),[13],-0.29
same,glycan array binding signal (z-score),[14],-0.512
same,glycan array binding signal (z-score),[15],3.28
same,glycan array binding signal (z-score),[16],7.59
same,glycan array binding signal (z-score),[17],10.5
same,glycan array binding signal (z-score),[18],5.77
same,glycan array binding signal (z-score),[19],2.99
same,glycan array binding signal (z-score),[20],3.24
same,glycan array binding signal (z-score),[21],1.87
same,glycan array binding signal (z-score),[22],-0.451
same,glycan array binding signal (z-score),[23],0.008
same,glycan array binding signal (z-score),GalNAc4S6S(b1-4)GlcNAc,-0.38
same,glycan array binding signal (z-score),GlcA(b1-3)Gal,-0.243
same,glycan array binding signal (z-score),[24],-0.37
same,glycan array binding signal (z-score),GlcNAc(b1-3)Gal(b1-4)Glc,-0.359
same,glycan array binding signal (z-score),[25],3.34
same,glycan array binding signal (z-score),MurNAc(b1-4)GlcNAc,0.053
